Data on five compounds can be found in PubChem BioAssay.

The source made the active and inactive calls.

The nature of assay [1]: optical density shifts of acrAB sulA E. coli – strain DRC41, OD650, 48 h, E. coli filamentation inducer project, primary screen (AID 1152).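 Note: E. coli MC1000 strain DRC41 lacking acrAB efflux pump and sulA.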 To be noted: higher = more signal, called active from +8 up or from −8 down.
Assay [2] is described as follows: probe aLefty1 binding on compound microarray – biochemical, small-molecule microarray, 635/667 nm fluorescence, primary screen (AID 1153).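 Note: score merges spot fluorescence with signal-to-noise ratio from the scanned slide images.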 To be noted: higher = more signal.
Assay [3] in a line: plasmodial surface anion channel blockers, osmotic lysis – cell-based, P. falciparum Indochina, OD700, 1 h, primary screen (AID 1154). To be noted: P. falciparum Indochina infected RBC osmotic lysis, higher = more signal, called active from +8 up or from −8 down.
Assay [4] in a line: plasmodial surface anion channel blockers, osmotic lysis – cell-based, P. falciparum Indochina, OD700, 2 h, primary screen (AID 1155).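 Note: lysis reports solute entry through the parasite surface anion channel PSAC.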 Particulars: P. falciparum Indochina infected erythrocytes, higher = more signal, called active from +8 up or from −8 down.
Assay [5] is described as follows: changes in parasitized red cell lysis, either direction – P. falciparum Indochina, OD700, 3 h, PSAC antagonist project, primary screen (AID 1156). Particulars: P. falciparum-infected erythrocytes, osmotic lysis, higher = more signal, called active from +8 up or from −8 down.
Assay [6] can be described thus: plasmodial surface anion channel blockers, osmotic lysis – cell-based, P. falciparum Indochina, OD700, 18 h, primary screen (AID 1157). To be noted: P. falciparum Indochina infected erythrocytes, osmotic lysis OD700, 18 h; higher = more signal, called active from +8 up or from −8 down.
Assay [7] in a line: S6 kinase pathway phospho-S6 level changes – cell-based, A549, cytoblot, luminescence, serum-stimulated, primary screen (AID 1158).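 Note: serum-stimulated A549 lung adenocarcinoma cells; signal is phosphorylated S6 detected by cytoblot immunostaining with HRP secondary.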 Particulars: 5 h, higher = more signal.
The target in assay [8] is NADPH oxidase 2 (Homo sapiens) (UniProt P04839). Put plainly: compounds shifting NOX2 Amplex Red fluorescence – cell-based, HEK293-NOX2, PMA-stimulated, NOX inhibitor project, primary screen (AID 1159). Note: test concentration not given here. Particulars: 45 min, higher = more signal, called active from +8 up or from −8 down.
Chain of NADPH oxidase 2 (Homo sapiens) (P04839 whole entry, looked up): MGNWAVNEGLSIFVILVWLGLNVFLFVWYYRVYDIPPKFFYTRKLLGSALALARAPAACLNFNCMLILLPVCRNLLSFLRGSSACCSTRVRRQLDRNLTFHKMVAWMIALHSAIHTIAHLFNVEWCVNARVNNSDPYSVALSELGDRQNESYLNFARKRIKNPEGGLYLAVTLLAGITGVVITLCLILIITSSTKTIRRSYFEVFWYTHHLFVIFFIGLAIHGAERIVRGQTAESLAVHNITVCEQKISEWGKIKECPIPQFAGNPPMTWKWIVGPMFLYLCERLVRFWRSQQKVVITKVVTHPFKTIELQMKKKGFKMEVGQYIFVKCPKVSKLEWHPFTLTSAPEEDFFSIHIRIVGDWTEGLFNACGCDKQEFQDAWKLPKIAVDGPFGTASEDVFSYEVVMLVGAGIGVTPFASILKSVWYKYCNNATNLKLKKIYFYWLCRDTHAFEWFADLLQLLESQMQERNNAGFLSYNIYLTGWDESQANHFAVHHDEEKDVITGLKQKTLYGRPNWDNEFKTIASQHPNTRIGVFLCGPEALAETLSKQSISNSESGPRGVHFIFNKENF
The target in assay [9] is NADPH oxidase 4 (Homo sapiens) (UniProt Q9NPH5). Put plainly: compounds shifting NOX4 Amplex Red fluorescence – cell-based, HEK293-NOX4, tetracycline-induced, NOX inhibitor project, primary screen (AID 1160). Particulars: HEK293-NOX4, Amplex Red H2O2 fluorescence, 45 min; higher = more signal, called active from +8 up or from −8 down.
Chain of NADPH oxidase 4 (Homo sapiens) (Q9NPH5 whole entry, looked up): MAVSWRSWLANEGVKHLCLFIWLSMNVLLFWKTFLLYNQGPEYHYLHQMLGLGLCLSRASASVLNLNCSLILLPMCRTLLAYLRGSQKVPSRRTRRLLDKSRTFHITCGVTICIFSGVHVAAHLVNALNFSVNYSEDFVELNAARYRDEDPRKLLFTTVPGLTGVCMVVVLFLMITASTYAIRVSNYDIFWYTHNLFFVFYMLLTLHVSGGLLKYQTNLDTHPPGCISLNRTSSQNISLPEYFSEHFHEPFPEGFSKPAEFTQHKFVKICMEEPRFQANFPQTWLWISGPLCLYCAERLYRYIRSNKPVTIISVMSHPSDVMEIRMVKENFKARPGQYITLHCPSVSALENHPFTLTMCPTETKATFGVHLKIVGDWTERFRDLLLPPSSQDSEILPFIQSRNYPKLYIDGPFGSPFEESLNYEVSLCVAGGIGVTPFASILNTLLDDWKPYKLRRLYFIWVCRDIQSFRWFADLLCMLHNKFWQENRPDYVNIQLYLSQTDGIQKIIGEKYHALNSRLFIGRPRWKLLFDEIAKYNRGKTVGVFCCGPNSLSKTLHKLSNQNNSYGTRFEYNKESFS
In assay [10] the target is NADPH oxidase 5 (Homo sapiens) (UniProt Q96PH1). Kind of assay: compounds shifting NOX5 Amplex Red fluorescence – cell-based, HEK293-NOX5, NOX inhibitor project, primary screen (AID 1161). To be noted: HEK293-NOX5, ionomycin, 45 min, higher = more signal.
Chain of NADPH oxidase 5 (Homo sapiens) (Q96PH1 whole entry, looked up): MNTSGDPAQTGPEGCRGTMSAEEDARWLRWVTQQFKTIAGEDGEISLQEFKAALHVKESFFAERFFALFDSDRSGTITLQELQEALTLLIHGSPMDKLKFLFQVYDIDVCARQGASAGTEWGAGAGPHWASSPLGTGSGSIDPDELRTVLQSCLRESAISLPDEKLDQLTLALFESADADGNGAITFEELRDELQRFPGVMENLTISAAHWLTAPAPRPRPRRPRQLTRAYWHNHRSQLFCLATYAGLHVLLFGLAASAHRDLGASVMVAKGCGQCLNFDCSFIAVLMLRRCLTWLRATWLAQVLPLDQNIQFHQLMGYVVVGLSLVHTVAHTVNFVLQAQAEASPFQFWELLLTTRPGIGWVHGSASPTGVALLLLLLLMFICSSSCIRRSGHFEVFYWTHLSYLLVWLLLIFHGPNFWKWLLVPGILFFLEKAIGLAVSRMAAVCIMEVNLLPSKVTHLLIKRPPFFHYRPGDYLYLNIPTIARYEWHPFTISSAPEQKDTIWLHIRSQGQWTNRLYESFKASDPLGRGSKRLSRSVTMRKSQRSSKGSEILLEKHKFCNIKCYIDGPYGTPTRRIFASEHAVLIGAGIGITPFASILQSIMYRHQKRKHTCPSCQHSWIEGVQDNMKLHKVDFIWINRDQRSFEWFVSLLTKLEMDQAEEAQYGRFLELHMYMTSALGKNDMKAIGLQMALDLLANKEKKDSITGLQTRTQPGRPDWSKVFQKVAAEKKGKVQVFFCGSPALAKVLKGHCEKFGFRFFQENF
The nature of assay [11]: compound effects on lung adenocarcinoma cell viability – A549, calcein-AM fluorescence, 48 h, basal, profiling panel (AID 1162). Note: test concentration not given here. Particulars: higher = more signal.
Assay [12] in a line: compound effects on differentiated 3T3-L1 adipocyte viability – cell-based, 3T3-L1 adipocytes, calcein-AM fluorescence, 48 h, basal, profiling panel (AID 1163). Note: test concentration not given here. To be noted: 3T3-L1 adipocytes viability, higher = more signal.
Assay [13] in a line: compound effects on hepatocellular carcinoma cell viability – HepG2, calcein-AM fluorescence, 48 h, basal, profiling panel (AID 1164). Note: test concentration not given here. Particulars: higher = more signal.
Assay [14] in a line: compound effects on multiple myeloma cell viability – MM1S, calcein-AM fluorescence, 48 h, basal, profiling panel (AID 1165).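 Note: viability of MM1S multiple myeloma cells under basal unstimulated conditions; test concentration not given here.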 To be noted: higher = more signal.
The nature of assay [15]: calcein-AM signal in unstimulated myeloma cells – cell-based, calcein-AM fluorescence, 48 h, PK04 Diversity Set, profiling panel (AID 1166).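 Note: cells grown under basal conditions without added stimulus; test concentration not given here.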 To be noted: RPMI8226 myeloma viability, higher = more signal.
A short description of assay [16]: JC-1 mitochondrial signal, unstimulated HepG2 cells – cell-based, JC-1 fluorescence, 24 h, 100 nL compound, profiling panel (AID 1167). Note: test concentration not given here. Particulars: HepG2 mitochondrial potential, higher = more signal.
Assay [17] in a line: JC-1 mitochondrial signal, unstimulated adipocytes – cell-based, JC-1 fluorescence, 3T3-L1 adipocytes, 24 h, 100 nL compound, profiling panel (AID 1168). Note: test concentration not given here. Particulars: JC-1 mitochondrial fluorescence, higher = more signal, called active from +8 up or from −8 down.
A short description of assay [18]: JC-1 mitochondrial signal, unstimulated myeloma cells – cell-based, JC-1 fluorescence, RPMI8226, 24 h, 100 nL compound, profiling panel (AID 1169). Note: test concentration not given here. Particulars: JC-1 mitochondrial potential fluorescence, higher = more signal.
A short description of assay [19]: JC-1 mitochondrial signal, unstimulated MM1S myeloma – cell-based, JC-1 fluorescence, 24 h, 100 nL compound, profiling panel (AID 1170). Note: test concentration not given here. Particulars: MM1S mitochondrial potential, higher = more signal.
Assay [20] in a line: resazurin metabolic signal in A549 cells – cell-based, resazurin fluorescence, 24 h, PK04 Diversity Set, profiling panel (AID 1171). Note: test concentration not given here. Particulars: A549 viability, higher = more signal, called active from +8 up or from −8 down.

Take `COC(=O)CC=C[C@@H](C)[C@@H](C=NO[C@@H](C)c1cn([C@H](CO)Cc2ccccc2)nn1)NS(=O)(=O)c1ccc(C)cc1`: the z-score in assay [1] was 0.264 (inactive); in assay [3], 0.507 (inactive); in assay [4], -1.66 (inactive); in assay [5], -0.598 (inactive); in assay [6], -1.93 (inactive); in [7], 1.85. Also, the z-score in assay [8] was -0.575 (inactive); in assay [9] it was 0.328 (inactive); in assay [10], 0.17; in [11], 0.788; in [12] it was 0.521; in [13] it was 1.35. In addition, the z-score is 0.56 in assay [14]; 0.593 in assay [15]; -1.24 in assay [16]; 0.153 (inactive) in assay [17]; -0.249 in assay [18]; -0.648 in assay [19]. The z-score in assay [20] is -0.685 (inactive). The compound further displayed a composite z-score in assay [2] of 0.196.

In the case of `CC(CCN1CCCCc2nc(C)c(C)cc21)=NO[C@H](C)c1cn([C@H](CO)Cc2ccccc2)nn1`, the z-score is 0.285 (inactive) in assay [1]; 2.87 (inactive) in assay [3]; 1.16 (inactive) in assay [4]; 0.758 (inactive) in assay [5]; 0.589 (inactive) in [6]; -0.286 in assay [7]. Moreover, the z-score is -0.939 (inactive) in assay [8]; 0.0532 (inactive) in assay [9]; 0.477 in assay [10]; 0.277 in assay [11]; 0.72 in assay [12]; -0.386 in assay [13]. The z-score in [14] was 0.607; in assay [15], -1.4; in [16] it was -0.969; in [17], -2.1 (inactive); in assay [18] it was 0.686; in assay [19], -0.457. In addition, the z-score in [20] is -0.0266 (inactive). For the same compound, in [2], the composite z-score is -0.0162.

For the compound `CC(CCN1CCc2nc(-c3ccccc3)c(-c3ccccc3)cc2C1)=NOC[C@@H](O)[C@H]1O[C@@H]2OC(C)(C)O[C@@H]2[C@H]1O`, the z-score in assay [1] is 0.784 (inactive); in [3] it was 1.47 (inactive); in [4], 0.239 (inactive); in assay [5], 0.318 (inactive); in [6] it was 0.244 (inactive); in assay [7], -0.0979. In addition, the z-score in assay [8] is -5.63 (inactive); in [9], -1.69 (inactive); in [10], -4.61; in assay [11], 1.89; in assay [12], -0.144; in assay [13], 1.62. The z-score was -2.72 in assay [14]; -0.676 in assay [15]; 2.55 in assay [16]; -1.54 (inactive) in assay [17]; -0.109 in assay [18]; 0.0398 in assay [19]. The z-score in assay [20] was -0.555 (inactive). In assay [2], the composite z-score is -0.0099.

For the compound `CO[C@@H]1COC(=O)[C@@H](C)COC(=O)[C@@H](C)NC(=O)CC=C[C@@H]1C`, the z-score is -0.294 (inactive) in assay [1]; -1.15 (inactive) in [3]; -1.26 (inactive) in assay [4]; 0.645 (inactive) in assay [5]; -0.858 (inactive) in assay [6]; 1 in assay [7]. For the same compound, the z-score is -0.675 (inactive) in assay [8]; -2.43 (inactive) in [9]; -2.91 in assay [10]; -0.448 in assay [11]; 1.25 in [12]; -1.45 in assay [13]. Moreover, the z-score in assay [14] is -0.539; in assay [15], -1.86; in assay [16], 0.2; in [17], -0.189 (inactive); in assay [18] it was 0.0701; in [19] it was -1.48. In addition, the z-score in assay [20] is 0.512 (inactive). Besides, the composite z-score in [2] came out at 0.682.

As for `Cn1c(=O)n2n(c1=O)[C@H]1[C@H](O)[C@@H]3O[C@@H]3C(=NOCc3ccccc3)[C@H]1CC2`, the z-score was -0.022 (inactive) in [1]; -0.347 (inactive) in [3]; 0.0184 (inactive) in assay [4]; -0.432 (inactive) in assay [5]; 0.206 (inactive) in [6]; -0.807 in assay [7]. The z-score is 0.265 (inactive) in [8]; 0.456 (inactive) in [9]; 0.632 in assay [10]; 0.102 in [11]; -0.48 in assay [12]; 0.316 in [13]. For the same compound, the z-score was 0.0846 in assay [14]; -0.548 in assay [15]; -0.141 in assay [16]; -0.383 (inactive) in [17]; -0.0104 in [18]; -0.338 in [19]. Also, the z-score in assay [20] is -0.508 (inactive). In addition, the composite z-score in assay [2] is -0.0501.
